Compound activity (PubChem)
This is a sample that favours compounds with a hit; in the whole collection about 9.9% have one here.
KB-3-1 cytotox: KB-3-1 parental cell cytotoxicity | KB-3-1 viability, CellTiter-Glo ATP luminescence, 72 h | Potency, µM (top dose mostly 46.1 µM), hits mostly cytotoxic | 400,000 compounds, 1.4% hits | AID 1347075; further: potency means the concentration at half of the fitted maximal effect; on the % scale 0 is the no-effect control and ±100 the full control effect; nearly all actives have a fitted effect of over 60% in size
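Using CellTiter-Glo luminescence, growth of non-resistant KB-3-1 adenocarcinoma cells is assessed 72 h after pin-tool compound addition at 37 °C. Normalized responses across the concentration series yield fitted curves.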
SW480 rereplic: induces DNA re-replication in SW480 colon adenocarcinoma cells | AID 624297 | SW480 DNA re-replication, Hoechst DNA content imaging, 48 h | Potency, µM (titrated, usually from 46.1 µM), for the others: top-dose re-replication activation, most hits filed as activators | 340,000 compounds, 1.8% hits; further: potency means the concentration at half of the fitted maximal effect; % of control where 0% means no effect; nearly all actives have a fitted effect of over 55% in size
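Quantitative HTS format with DMSO vehicle controls; 48 hr drug incubation at 37 C, then 40 min Hoechst staining and scanning imager measurement at 405 nm excitation.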
KB-V1 cytotox: kills drug-selected multidrug resistant KB-V1 cells. Potency, µM (titrated, usually from 46.1 µM), hits mostly cytotoxic. 400,000 compounds, 3.4% hits. KB-V1 MDR cells viability, CellTiter-Glo, 72 h. AID 1347076; further: potency means the concentration at half of the fitted maximal effect; on the % scale 0 is the no-effect control and ±100 the full control effect; nearly all actives have a fitted effect of over 60% in size
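Cells of the MDR subline KB-V1 are plated, dosed with compound at multiple concentrations, and incubated 72 h at 37 degrees C; CellTiter-Glo is then added and luminescence read after 10 min.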
MCF10A rereplic: DNA re-replication induction in MCF 10a cells; MCF 10A DNA re-replication, Hoechst nuclear intensity, 48 h; Potency, µM (series often up to 46.1 µM), for the others: top-dose activity, positive = re-replication, usual class: activators; 350,000 compounds, 2.9% hits; further: potency means the concentration at half of the fitted maximal effect; % of control where 0% means no effect; nearly all actives have a fitted effect of over 50% in size
IL-1B inflam inh: inflammasome signaling inhibition, IL-1 beta readout; THP-1 LPS/ATP IL-1B secretion, AlphaLISA, 16 h; hits give low values; activity change, % at 57.5 µM; 360,000 compounds, 4.7% hits; in the data active means activity change below about -50%; inconclusive means mostly about -30% to -49%; further: on the % scale 0 is the no-effect control and ±100 the full control effect
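THP-1 cells pretreated 1 hr with compounds (up to 57.5 uM final), then stimulated with LPS (250 ng/mL final) plus ATP (1.25 mM final); secreted IL-1B measured by AlphaLISA after 16 hr, decreased signal indicating inhibition.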
Starred values were filed as active, the others as inactive; i = inactive; ? = inconclusive; · = no result shown. Unless noted, the call rests on the fitted dose curve; in most records, active means well fitted curve in the direction sought with a large enough effect; inconclusive means small, poorly fitted or top-dose-only effect, or another doubt; inactive means no such curve, though single readings can be large; an effect the other way counts as inactive or inconclusive.

SMILES | KB-3-1 cytotox | SW480 rereplic | KB-V1 cytotox | MCF10A rereplic | IL-1B inflam inh
Cc1ccc(-c2noc(C3CCCN(C(=O)c4ccc(F)cc4F)C3)n2)cc1 (stereo not drawn) | ? | 4% | ? | ? | ?
Cc1ccccc1Nc1nnc(-c2ccc(C)c(S(=O)(=O)N3CCCCC3)c2)c2ccccc12 | i | · | i | · | ·
CN(C)C(=O)N1CCC(C(=O)NC2CCCCCCC2)CC1 | i | 8.2µM* | i | ? | 24
O=c1oc2cc(O)c(Cl)cc2c2ccccc12 | i | -6% | i | ? | 0
CCN(CC(=O)Nc1cc(S(=O)(=O)N2CCOCC2)ccc1Cl)Cc1ccccc1 | i | -15% | i | ? | -58*
Cc1ccc(Cn2c(=N)c(C(=O)NC3CCCCC3)cc3c(=O)n4ccccc4nc32)cc1 | i | 2.3µM* | i | 2.6µM* | 6
O=C(COc1ccccc1-c1ccccc1)N/N=C/c1cccc2ccccc12 | 1.3µM* | ? | 0.92µM* | 0.46µM* | 18
CC(C)(C)C(=O)NC(=S)NNC(=O)c1sc2ccccc2c1Cl | 9.2µM* | ? | 10µM* | 12µM* | 38
O=C(Nc1nc(-c2ccc(Cl)s2)cs1)c1ccco1 | i | 7% | ? | ? | -84*
CCOc1ccc(C(C)NC(=S)NCc2ccc(F)cc2)cc1 (stereo not drawn) | i | 0% | ? | -2% | -16
Cc1ccc(NC(=O)CSc2ccc(Br)cc2)cc1S(=O)(=O)N1CCOCC1 | i | -4% | i | 0% | ?
Nc1ncccc1OCc1cccc(C(F)(F)F)c1 | ? | 7% | ? | -10% | -51*
CCOc1ccc(CN(C)CC(=O)Nc2ccc([N+](=O)[O-])cc2Cl)cc1 | i | 4% | 16µM* | 8% | 0
N=c1c(C(=O)NCC2CCCO2)cc2c(=O)n3ccccc3nc2n1Cc1ccccc1 (stereo not drawn) | i | 2.6µM* | i | 3.7µM* | -22
CC(Nc1c([N+](=O)[O-])c(=O)oc2ccccc12)C(Cl)c1ccccc1 (stereo not drawn) | ? | ? | i | ? | -67*
O=C(CCCN1C(=O)/C(=C/c2ccccc2)SC1=S)Nc1cccc(O)c1 | ? | 16% | i | ? | -52*
C=CCn1c(SCC(=O)c2cccs2)nc2sc(C)cc2c1=O | i | 0% | 7.3µM* | ? | -23
Cc1ccc(Nc2nc(C)c(NC(=O)c3ccc(C)cc3)c(Nc3ccc(C)cc3)n2)cc1 | ? | · | i | · | ·
CNC(=O)C(N)CSC(C)C1=C(C)c2cc3[n-]c(cc4nc(cc5[n-]c(cc1n2)c(C)c5CCC(=O)O)C(CCC(=O)O)=C4C)c(C)c3C(C)SCC(N)C(=O)NC.[Fe+2] (stereo not drawn) | · | -9% | · | 4% | ·
N#CCCN(Cc1ccccc1)C(=O)c1nccnc1C(=O)O | i | -1% | i | 0% | 20
COc1ccc(NC(=O)c2cnc(N3CCCCC3)c3ccccc23)cc1Cl | i | · | i | · | ·
Cc1ccc(NC(=S)NNC(=O)c2c([N+](=O)[O-])c(C)nn2C)cc1 | i | 7% | i | -3% | 30
O=C(c1[nH]c(C(F)(F)F)nc1-c1ccccc1)N1CCCCC1 | i | · | i | · | -11
O=C(OCC(O)C(O)C(O)COC(=O)c1ccccc1)c1ccccc1 (stereo not drawn) | i | -22% | i | 1% | 0
COc1ccc(C(C)=O)cc1CSc1nnc(Nc2ccc(C)cc2)s1 | ? | 1% | ? | 6% | -66*
SMILES | KB-3-1 cytotox | SW480 rereplic | KB-V1 cytotox | MCF10A rereplic | IL-1B inflam inh
O=Cc1ccc(N2CCCC2)c(F)c1 | i | -3% | i | ? | -3
COc1ccc(/C=C2\Sc3ccc(C(=O)NCCN4CCCCCC4)cc3N(C)C2=O)cc1 | i | 255% | i | ? | -26
O=C1c2ccccc2-c2c1c1ccccc1c(=O)n2CCO | i | 24% | 18µM* | ? | ·
O=C(/C=C/c1ccco1)N1CCN(S(=O)(=O)c2cccc([N+](=O)[O-])c2)CC1 | i | -2% | 23µM* | 2% | 20
COc1cccc(/C=N/NC(=O)c2cc3cc([N+](=O)[O-])ccc3s2)c1O | ? | 1.8µM* | ? | ? | 77
O=C1c2ccccc2S(=O)(=O)c2cc(C(=O)N(c3ccccn3)c3ccccn3)ccc21 | i | 5% | 15µM* | -2% | 4
COc1ccccc1C(=O)Nc1nc2ccc(S(C)(=O)=O)cc2s1 | i | -3% | 5.8µM* | ? | 10
COc1ccc(OCCCCN(C)Cc2ccccc2)cc1 | i | 3% | i | ? | 0
Cc1[nH]n(-c2ccccc2)c(=O)c1C(c1ccccc1[N+](=O)[O-])C(C#N)C#N (stereo not drawn) | i | -14% | i | -5% | -9
CCOC(=O)C1=C(C)NC(C)=C(C(=O)OCC)C1C(=O)OCC(=O)NCc1ccccc1 | ? | 11% | ? | 12% | -6
COc1ccc(C(=O)NC(CO)c2nnc(SCc3ccc(Cl)c(Cl)c3)n2C)cc1 (stereo not drawn) | i | 7% | i | -19% | -18
CCOCCCn1c(SCC(=O)NCCCOC)nc2c(sc3ccccc32)c1=O | i | · | i | · | ·
CCOc1ccc(NCC(=O)Nc2ccc(Cl)cc2C)cc1 | i | ? | ? | ? | -26
COc1ccc([C@H]2CC(=O)C=C(c3cc(C=O)ccc3OC)C2)cc1 | 16µM* | 9.2µM* | ? | ? | 39
COc1ccc(CNC(=O)CN(Cc2ccco2)C(=O)CCC(=O)Nc2ccccn2)cc1 | i | -20% | i | 1% | 4
CC1=Nc2cc(C(=O)O)ccc2Sc2ccc(Br)cc21 | i | -14% | i | ? | 15
CC(C)N(Cc1nc(-c2ccccc2)no1)S(=O)(=O)c1ccccc1 | i | -2% | i | 4% | -20
COc1ccc(CNc2cc(C)ccc2C)c(OC)c1OC | i | -3% | 15µM* | 0% | -5
Cc1ccccc1OCCNC(=O)CNC(=O)c1ccccc1O | i | -7% | 16µM* | 12% | 34
Cc1nn(-c2ccccc2)c(C)c1/C=N/Nc1nc2ccccc2[nH]1 | ? | ? | ? | ? | -88*
CCC(C)[C@H]1CNCCN1CCc1cccc(F)c1 (stereo partly drawn) | i | -1% | i | 25% | -12
Cc1[nH]c2ccccc2c1/C=N/Nc1nc(Nc2ccc(F)cc2)nc(N2CCOCC2)n1 | i | 1% | i | 5% | 1
COc1cccc(Cl)c1NC(=O)N1CCN(c2cc(C)nc3ccccc23)CC1 | i | -7% | ? | 7% | -71*
Cc1cccc(OCC(=O)Nc2nnc(S(=O)(=O)N3CCCCCC3)s2)c1 | i | -7% | i | -5% | -7
COc1ccc(Nc2nc3ccccc3n3cnnc23)cc1 | i | -1% | 13µM* | ? | 55
